Measured values taken from PubChem BioAssay AID1159580 (chemical genetic matrix, 2015).
“And” between values parts separate entries of the source, which are not always exact repeats. Identical values can stand only once. Screen size: about 5,500 compounds; about 2,000 (36%) were called active. Another 18% or so got no clear call; they are omitted. Rule as the data show it: active = normalized growth mostly below about 0.91 (no sharp cut-off); inconclusive = no clear call, values can overlap the other calls; inactive = mostly above about 0.92. Some of the results follow.

Experiment: chemical genetic growth profiling, strain panel (AID 1159580);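 also: tested at 20 µM; growth read once vehicle control cultures reached saturation at 30 °C; 1 = growth at the plate median or of vehicle wells; lower values mean less growth of the strain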
Conditions: S. cerevisiae deletion strains, growth OD

Measured: normalized growth

NC(N)=NCCCCN=C(N)N
inactive: locus YAL013W, strain DEP1, stronger effect = lower value 0.997 | locus YAL021C, strain ccr4, stronger effect = lower value 0.993 | locus YAL026C, strain drs2, stronger effect = lower value 0.984 | locus YAL030W, strain snc1, stronger effect = lower value 1 | locus YAL040C, strain CLN3, stronger effect = lower value 1.01 | locus YBL061C, strain skt5, stronger effect = lower value 1.01 | locus YBR009C, strain hhf1, stronger effect = lower value 1.01 | locus YBR021W, strain FUR4, stronger effect = lower value 1.04 | locus YBR023C, strain chs3, stronger effect = lower value 1.01 | locus YBR171W, strain sec66, stronger effect = lower value 0.986 | locus YBR229C, strain ROT2, stronger effect = lower value 0.957 | locus YBR231C, strain swc5, stronger effect = lower value 1 | locus YBR279W, strain paf1, stronger effect = lower value 0.992 | locus YCL011C, strain gbp2, stronger effect = lower value 1.01 | locus YCL016C, strain dcc1, stronger effect = lower value 1.01 | locus YCL029C, strain bik1, stronger effect = lower value 0.989 | locus YCL061C, strain MRC1, stronger effect = lower value 1 | locus YCL069W, strain vba3, stronger effect = lower value 0.984 | locus YCR088W, strain abp1, stronger effect = lower value 1 | locus YDL005C, strain med2, stronger effect = lower value 0.998 | locus YDL035C, strain GPR1, stronger effect = lower value 0.985 | locus YDL040C, strain nat1, stronger effect = lower value 1 | locus YDL074C, strain BRE1, stronger effect = lower value 0.957 | locus YDL101C, strain DUN1, stronger effect = lower value 0.953 | locus YDL134C, strain PPH21, stronger effect = lower value 0.995 | locus YDL185W, strain tfp1, stronger effect = lower value 0.968 | locus YDL192W, strain arf1, stronger effect = lower value 0.992 | locus YDR001C, strain nth1, stronger effect = lower value 1 | locus YDR069C, strain doa4, stronger effect = lower value 0.999 | locus YDR101C, strain arx1, stronger effect = lower value 1 | locus YDR137W, strain rgp1, stronger effect = lower value 1.01 | locus YDR150W, strain NUM1, stronger effect = lower value 0.983 | locus YDR159W, strain sac3, stronger effect = lower value 1 | locus YDR162C, strain NBP2, stronger effect = lower value 0.948 | locus YDR195W, strain ref2 0.984 | locus YDR297W, strain sur2, stronger effect = lower value 0.999 | locus YDR318W, strain mcm21, stronger effect = lower value 1.01 | locus YDR334W, strain swr1, stronger effect = lower value 0.99 | locus YDR335W, strain msn5, stronger effect = lower value 0.997 | locus YDR388W, stronger effect = lower value 0.996 | locus YDR392W, strain spt3, stronger effect = lower value 0.946 | locus YDR502C, strain sam2, stronger effect = lower value 0.991 | locus YEL003W, strain gim4, stronger effect = lower value 0.993 | locus YEL037C, strain rad23, stronger effect = lower value 0.964 | locus YEL061C, strain CIN8 (second series), stronger effect = lower value 0.991 | locus YEL061C, strain CIN8, stronger effect = lower value 0.989 | locus YER002W, strain NOP16, stronger effect = lower value 1 | locus YER015W, strain faa2, stronger effect = lower value 0.997 | locus YER016W, strain bim1, stronger effect = lower value 1 | locus YER110C, stronger effect = lower value 0.99 | locus YER111C, strain swi4, stronger effect = lower value 0.99 | locus YER155C, strain BEM2 (second series), stronger effect = lower value 1.01 | locus YER155C, strain BEM2, stronger effect = lower value 1 | locus YER167W, strain BCK2, stronger effect = lower value 1.01 | locus YFR010W, strain ubp6, stronger effect = lower value 0.98 | locus YGL078C, strain dbp3, stronger effect = lower value 0.996 | locus YGL086W, strain mad1, stronger effect = lower value 1.01 | locus YGL167C, strain pmr1, stronger effect = lower value 1.01 | locus YGL173C, strain kem1, stronger effect = lower value 0.995 | locus YGL227W, strain vid30, stronger effect = lower value 1 | locus YGL240W, strain doc1, stronger effect = lower value 1 | locus YGL248W, strain PDE1, stronger effect = lower value 0.994 | locus YGL253W, strain hxk2, stronger effect = lower value 1 | locus YGR078C, strain PAC10, stronger effect = lower value 0.969 and 0.994 | locus YGR135W, strain pre9, stronger effect = lower value 0.982 | locus YGR229C, strain SMI1, stronger effect = lower value 0.999 | locus YGR252W, strain gcn5, stronger effect = lower value 1.03 | locus YHR013C, strain ard1, stronger effect = lower value 1 | locus YHR027C, strain rpn1, stronger effect = lower value 1 | locus YHR030C, strain SLT2, stronger effect = lower value 1 and 0.976 | locus YHR079C, strain IRE1 (second series), stronger effect = lower value 1.01 | locus YHR079C, strain IRE1, stronger effect = lower value 0.986 | locus YHR094C, strain hxt1, stronger effect = lower value 1.01 | locus YHR129C, strain ARP1, stronger effect = lower value 0.994 | locus YHR142W, strain chs7, stronger effect = lower value 1 | locus YHR200W, strain rpn10, stronger effect = lower value 1.01 | locus YIL066C, strain RNR3, stronger effect = lower value 0.969 | locus YIL073C, strain SPO22, stronger effect = lower value 1.03 | locus YIL125W, strain kgd1, stronger effect = lower value 0.992 | locus YIR030C, strain dcg1, stronger effect = lower value 0.993 | locus YJL092W, strain hpr5, stronger effect = lower value 0.999 | locus YJL095W, strain BCK1 (second series), stronger effect = lower value 1.01 | locus YJL095W, strain BCK1, stronger effect = lower value 0.992 and 0.985 | locus YJL115W, strain asf1, stronger effect = lower value 0.993 | locus YJL129C, strain trk1, stronger effect = lower value 1.02 | locus YJL134W, strain LCB3, stronger effect = lower value 0.989 | locus YJL154C, strain vps35, stronger effect = lower value 0.992 | locus YJL164C, strain tpk1, stronger effect = lower value 1.01 | locus YJL166W, strain qcr8, stronger effect = lower value 1.01 | locus YJL168C, strain set2, stronger effect = lower value 0.992 | locus YJL187C, strain SWE1 (second series), stronger effect = lower value 0.969 | locus YJL187C, strain SWE1, stronger effect = lower value 1.01 | locus YJR043C, strain POL32, stronger effect = lower value 1.02 | locus YJR066W, strain TOR1, stronger effect = lower value 0.99 | locus YJR075W, strain HOC1, stronger effect = lower value 0.94
